T cruzi growth-1 – T. cruzi proliferation inhibition; 5.9% of 77,000 active; inhibition, % at 8.34 µM; T. cruzi beta-gal in NIH3T3, GalScreen luminescence, 90 h;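 active means mean inhibition above about 93%, with at least 55% of replicates each passing it, limit read from the data, passing the limit was not always enough; inconclusive means only one of those two conditions holds; inactive means neither condition holds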
C diff HTS – C. difficile growth inhibition; Clostridium difficile clinical isolate growth, OD600, 24 h; active compounds read low; growth activity, negative = inhibition, % at 16 µg/mL (by protocol); 0.25% of 86,000 active; AID 1259249;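 active means mean growth activity at or below -80% and every replicate also at or below -80%; inconclusive means mean at or below -80% but some replicate above -80%; inactive means mean growth activity above -80%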;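 further: 0% = DMSO wells and -100% = levofloxacin 16 µg/mL wells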
Pf Dd2 growth – P. falciparum Dd2 growth inhibition; SYBR Green, 72 h; active compounds read low; activity change, % at 10 µM; 2.3% of 94,000 active; in the data active means activity change below about -80%; inconclusive means no clear call, values can overlap the other calls
T cruzi growth-2 – Trypanosoma cruzi proliferation inhibition. shares compounds with T cruzi growth-1. T. cruzi beta-gal in NIH3T3, GalScreen luminescence, 90 h. inhibition, % at 8.35 µM. 72% of 5,600 active;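 active means mean replicate inhibition above about 95% and at least 55% of replicates individually reaching it, limit read from the data; inconclusive means only one of the two criteria is met; inactive means neither criterion is met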
T cruzi growth-3 – Trypanosoma cruzi proliferation inhibition; shares compounds with T cruzi growth-1; T. cruzi beta-gal in NIH3T3, GalScreen luminescence, 90 h; inhibition, % at 2.09 µM; 21% of 5,600 active;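 active means mean inhibition above about 95%, with at least 55% of replicates also reaching it, limit read from the data; inconclusive means meets just one of the two conditions; inactive means meets neither condition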;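 further: plate controls were neutral control median for no effect and positive control median for full effect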
NIH3T3 tox – cytotoxicity in mouse NIH/3T3 fibroblasts; cytotoxicity (signal decrease), % at 8.35 µM; shares compounds with T cruzi growth-1; AID 651742; NIH/3T3 viability, CellTiter-Glo ATP luminescence, 90 h; 14% of 5,600 active;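 active means mean signal decrease across replicates above about 35% based on untreated-well scatter, with enough replicates individually passing, limit read from the data; inconclusive means no rule stated though some were filed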;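 further: 0% = median of neutral control wells and 100% = median of positive control wells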
3T3 cytotox 2 – kills mouse NIH/3T3 fibroblasts. shares compounds with T cruzi growth-1. NIH/3T3 viability, CellTiter-Glo ATP luminescence, 90 h. inhibition, % at 24.9 µM. 56% of 5,600 active;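 active means mean loss of cell viability signal at or above a set limit, and enough replicates individually reaching it; inconclusive means meets only the mean limit or only the replicate share; inactive means meets neither condition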;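 further: 0% = median of neutral control wells and 100% = median of positive control wells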
The depositor's hits bear a star; u = inconclusive; x = no result given. Sampled rows, rich in hits. Any-hit rate of the full collection: about 6.8%.

SMILES	T cruzi growth-1	C diff HTS	Pf Dd2 growth	T cruzi growth-2	T cruzi growth-3	NIH3T3 tox	3T3 cytotox 2
CO[C@H]1CN(C)C(=O)c2ccc(NC(=O)NC(C)C)cc2OC[C@H](C)N(C(=O)CN(C)C)C[C@@H]1C	72	x	-5	x	x	x	x
COCC(=O)N1CCC2(CC1)CN(C(=O)CN1CCOCC1)[C@H](CO)c1c2c2ccc(OC)cc2n1C	x	-1	-8	x	x	x	x
COc1ccc(C#Cc2ccc3c(c2)[C@@H]2[C@@H](CCN2C(=O)c2ccccc2F)[C@H](CO)N3C)cc1	u	x	-55	111*	u	33	54*
C[C@@H]1CN([C@@H](C)CO)C(=O)c2cc(C#CC3CCCCC3)cnc2O[C@H]1CN(C)S(=O)(=O)c1ccc(F)cc1	101*	2	-39	105*	98*	21	99*
C[C@@H]1CCCCO[C@@H](CN(C)C(=O)c2ccccc2)[C@H](C)CN([C@H](C)CO)C(=O)c2cc(NC(=O)CCC(F)(F)F)ccc2O1	4	-2	-56	x	x	x	x
C[C@@H]1CCCCO[C@H](CN(C)C(=O)Nc2ccc(F)cc2)[C@H](C)CN([C@H](C)CO)C(=O)c2cc(NC(=O)c3ccncc3)ccc2O1	34	7	-43	x	x	x	x
O=C(C[C@H]1C=C[C@@H](NC(=O)c2ccncc2)[C@@H](CO)O1)Nc1ccc(-c2ccccc2)cc1	x	-2	6	x	x	x	x
CCC(=O)N1CC2(C1)[C@H](c1ccc(-c3cccc(OC)c3)cc1)[C@H](CO)N2C(C)=O	x	-7	-5	x	x	x	x
CNC[C@@H]1Oc2cc(C#CC(C)(C)O)ccc2S(=O)(=O)N([C@@H](C)CO)C[C@@H]1C	1	3	-26	x	x	x	x
COc1ccccc1-c1ccc2c(c1)O[C@@H](CN(C)S(=O)(=O)c1ccc(C)cc1)[C@@H](C)CN([C@@H](C)CO)S2(=O)=O	127*	12	-54	105*	105*	53*	44*
COc1cccc(NC(=O)N(C)C[C@@H]2Oc3ncc(C4=CCCCC4)cc3C(=O)N([C@@H](C)CO)C[C@@H]2C)c1	20	-6	-10	x	x	x	x
Cc1ccc(-c2ccc3c(c2)O[C@H](CN(C)C(=O)NC(C)C)[C@H](C)CN([C@H](C)CO)S3(=O)=O)cc1	32	-4	20	x	x	x	x
C[C@@H]1CCCCO[C@@H](CN(C)Cc2ccc(C(F)(F)F)cc2)[C@H](C)CN([C@@H](C)CO)C(=O)c2cc(N(C)C)ccc2O1	93	17	-2	x	x	x	x
CS(=O)(=O)Nc1ccc2c(c1)[C@H]1C[C@H](CC(=O)NCc3cccnc3)O[C@H](CO)[C@H]1O2	x	-4	20	x	x	x	x
Cc1ccc(S(=O)(=O)N2C[C@H](O)COC[C@@H]3O[C@H](CC(=O)NCc4ccc(Cl)c(Cl)c4)CC[C@H]32)cc1	88	x	-29	x	x	x	x
CN(C)C(=O)[C@H]1[C@H](CO)[C@H]2Cn3c(ccc(-c4ccccc4)c3=O)[C@@H]1N2CC1CCCC1	u	-1	0	85	26	5	u
C[C@@H]1CCCCO[C@@H](CN(C)S(=O)(=O)c2ccccc2)[C@H](C)CN([C@H](C)CO)C(=O)c2cc(NC(=O)Nc3ccccc3)ccc2O1	55	x	-78	x	x	x	x
C[C@@H]1CN([C@@H](C)CO)C(=O)c2cc(NS(=O)(=O)c3ccc(Cl)cc3)ccc2O[C@@H](C)CCCCO[C@H]1CN(C)Cc1ccncc1	u	-7	-7	102*	38	-12	16
C[C@@H]1CN([C@@H](C)CO)C(=O)c2cc(NS(=O)(=O)c3ccc(Cl)cc3)ccc2O[C@@H](C)CCCCO[C@@H]1CN(C)S(=O)(=O)c1ccccc1	83	-4	-65	x	x	x	x
C[C@@H]1CN([C@@H](C)CO)C(=O)c2cc(C#CCc3ccccc3)cnc2O[C@H]1CN(C)Cc1cccc(F)c1	97*	x	-57	111*	94	-7	104*
Cc1noc(C)c1NC(=O)N[C@H]1CC[C@H](CC(=O)N2CCN(C)CC2)O[C@H]1CO	-12	-2	21	x	x	x	x
CC(C)NC(=O)N1[C@H](C#N)[C@@H](c2ccc(C#CC3CCCC3)cc2)[C@H]1CO	102*	-17	-9	102*	97*	6	37*
COCC(=O)N(C)C[C@@H]1Oc2ncc(C3=CCCC3)cc2C(=O)N([C@@H](C)CO)C[C@@H]1C	x	-3	-20	x	x	x	x
Cc1cccc(-c2ccc([C@H]3[C@@H](CO)N4CCCCN(S(=O)(=O)c5cn(C)cn5)C[C@@H]34)cc2)c1	-40	-9	6	x	x	x	x
O=C(C[C@H]1CC[C@@H]2[C@H](COC[C@H](O)CN2Cc2ccc(Oc3ccccc3)cc2)O1)Nc1nccs1	133*	71	-31	103*	34	1	52*
SMILES	T cruzi growth-1	C diff HTS	Pf Dd2 growth	T cruzi growth-2	T cruzi growth-3	NIH3T3 tox	3T3 cytotox 2
CC(C)NC(=O)Nc1cccc2c1O[C@@H](CN(C)S(=O)(=O)c1ccc(Cl)cc1)[C@@H](C)CN([C@H](C)CO)C2=O	x	-3	-2	x	x	x	x
Cc1noc(C)c1S(=O)(=O)N(C)C[C@H]1OCCCC[C@@H](C)Oc2ccc(NS(=O)(=O)c3ccc(Cl)cc3)cc2C(=O)N([C@@H](C)CO)C[C@H]1C	108*	-9	-71	102*	100*	22	26*
Cc1noc(C)c1S(=O)(=O)N(C)C[C@@H]1OCCCC[C@H](C)Oc2ccc(NS(=O)(=O)c3ccc(Cl)cc3)cc2C(=O)N([C@H](C)CO)C[C@@H]1C	98*	-2	-37	106*	30	-3	15
Cc1noc(C)c1NC(=O)Nc1ccc2c(c1)C(=O)N([C@@H](C)CO)C[C@@H](C)[C@H](CN(C)C(=O)Nc1ccccc1)O2	23	5	27	x	x	x	x
COc1ccccc1S(=O)(=O)N[C@H]1CC[C@@H](CCNC(=O)C2CCOCC2)O[C@@H]1CO	-48	-1	13	x	x	x	x
C/C=C/c1cnc2c(c1)C(=O)N([C@H](C)CO)C[C@H](C)[C@H](CN(C)S(=O)(=O)c1ccc(C)cc1)O2	20	2	2	x	x	x	x
Cc1ccc(-c2ccc3c(c2)O[C@H](CN(C)C(=O)C2CCCCC2)[C@H](C)CN([C@@H](C)CO)S3(=O)=O)cc1	118*	x	-25	95	73	50*	106*
C[C@H]1CN([C@@H](C)CO)C(=O)CCCn2cc(nn2)CO[C@H]1CN(C)C(=O)Nc1ccccc1	47	x	-8	x	x	x	x
C[C@@H]1CN([C@@H](C)CO)S(=O)(=O)c2ccc(-c3ccncc3)cc2O[C@H]1CN(C)Cc1cncnc1	108*	1	6	104*	104*	3	45*
C[C@H](CO)N1C[C@H](C)[C@@H](CN(C)C(=O)Nc2ccc3c(c2)OCO3)Oc2cc(C#Cc3cccnc3)ccc2S1(=O)=O	93	-2	-47	x	x	x	x
COc1ccc2c3c(n(C)c2c1)[C@H](CO)N(C)CC31CCN(C(=O)Nc2c(C)noc2C)CC1	x	3	6	x	x	x	x
CO[C@H]1CN(C)C(=O)c2cc(NC(=O)Nc3ccc(Cl)cc3)ccc2OC[C@H](C)NC[C@@H]1C	-32	-4	22	x	x	x	x

Bioassay records: PubChem BioAssay, Broad Institute
